In PubChem BioAssay AID1159580 (chemical genetic matrix, 2015):
About 2,000 (36%) of roughly 5,500 compounds were called active. About 18% were inconclusive and are not listed. Rule as the data show it: active = normalized growth mostly below about 0.91 (no sharp cut-off); inconclusive = no clear call, values can overlap the other calls; inactive = mostly above about 0.92. The list shows a part of the results.

Experiment: chemical genetic growth profiling, strain panel (AID 1159580);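 also: tested at 20 µM; growth read once vehicle control cultures reached saturation at 30 °C; 1 = growth at the plate median or of vehicle wells; lower values mean less growth of the strain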
Conditions: S. cerevisiae deletion strains, growth OD

Measured: normalized growth

CC1(C)O[C@@H]2[C@@H](CO[C@@]3(COS(N)(=O)=O)OC(C)(C)O[C@@H]23)O1
inactive: locus YAL021C, strain ccr4, active compounds read low 1.03 | locus YAL026C, strain drs2, active compounds read low 1.03 | locus YAL030W, strain snc1, active compounds read low 1.01 | locus YBL061C, strain skt5, active compounds read low 1.01 | locus YBR009C, strain hhf1, active compounds read low 0.983 | locus YBR023C, strain chs3, active compounds read low 1.02 | locus YBR171W, strain sec66, active compounds read low 1.01 | locus YBR231C, strain swc5, active compounds read low 0.981 | locus YBR279W, strain paf1, active compounds read low 1.02 | locus YCL011C, strain gbp2, active compounds read low 1.01 | locus YCL016C, strain dcc1, active compounds read low 1.04 | locus YCL069W, strain vba3, active compounds read low 1.01 | locus YCR088W, strain abp1, active compounds read low 1.01 | locus YDL005C, strain med2, active compounds read low 1.02 | locus YDL040C, strain nat1, active compounds read low 0.997 | locus YDR001C, strain nth1, active compounds read low 1 | locus YDR069C, strain doa4, active compounds read low 0.994 | locus YDR137W, strain rgp1, active compounds read low 1.08 | locus YDR159W, strain sac3, active compounds read low 0.94 | locus YDR195W, strain ref2 0.987 | locus YDR297W, strain sur2, active compounds read low 0.992 | locus YDR334W, strain swr1, active compounds read low 1.02 | locus YDR335W, strain msn5, active compounds read low 1.02 | locus YDR392W, strain spt3, active compounds read low 1.01 | locus YEL003W, strain gim4, active compounds read low 0.99 | locus YEL037C, strain rad23, active compounds read low 1 | locus YEL061C, strain CIN8 (second series), active compounds read low 1 | locus YER015W, strain faa2, active compounds read low 1.01 | locus YER016W, strain bim1, active compounds read low 1.04 | locus YER111C, strain swi4, active compounds read low 1.02 | locus YER155C, strain BEM2 (second series), active compounds read low 1.02 | locus YFR010W, strain ubp6, active compounds read low 0.983 | locus YGL167C, strain pmr1, active compounds read low 1.01 | locus YGL173C, strain kem1, active compounds read low 0.998 | locus YGL227W, strain vid30, active compounds read low 1.01 | locus YGL240W, strain doc1, active compounds read low 0.991 | locus YGL253W, strain hxk2, active compounds read low 1 | locus YHR013C, strain ard1, active compounds read low 1.07 | locus YHR027C, strain rpn1, active compounds read low 1.01 | locus YHR030C, strain SLT2, active compounds read low 0.98 | locus YHR079C, strain IRE1, active compounds read low 0.965 | locus YHR142W, strain chs7, active compounds read low 1.02 | locus YJL092W, strain hpr5, active compounds read low 1.01 | locus YJL095W, strain BCK1 (second series), active compounds read low 1.01 | locus YJL095W, strain BCK1, active compounds read low 0.974 | locus YJL115W, strain asf1, active compounds read low 1.01 | locus YJL129C, strain trk1, active compounds read low 1.01 | locus YJL154C, strain vps35, active compounds read low 1 | locus YJL164C, strain tpk1, active compounds read low 0.988 | locus YJL166W, strain qcr8, active compounds read low 0.985 | locus YJL187C, strain SWE1, active compounds read low 0.992 | locus YJR066W, strain TOR1, active compounds read low 0.942 | locus YKL160W, strain elf1, active compounds read low 1.05 | locus YKR026C, strain gcn3, active compounds read low 1 | locus YKR091W, strain srl3, active compounds read low 0.999 | locus YLL001W, strain dnm1, active compounds read low 0.987 | locus YLL026W, active compounds read low 1 | locus YLL041C, strain sdh2, active compounds read low 0.991 | locus YLR027C, strain aat2, active compounds read low 1.01 | locus YLR113W, strain HOG1, active compounds read low 0.964 | locus YLR221C, strain rsa3, active compounds read low 0.992 | locus YLR258W, strain gsy2, active compounds read low 1.02 | locus YLR262C, strain YPT6 (second series), active compounds read low 1.01 | locus YLR320W, strain mms22, active compounds read low 0.956 | locus YLR342W, strain FKS1, active compounds read low 1.03 | locus YLR357W, strain rsc2, active compounds read low 1 | locus YLR370C, strain arc18, active compounds read low 1.01 | locus YLR384C, strain iki3, active compounds read low 1.03 | locus YML120C, strain ndi1, active compounds read low 0.999 | locus YMR058W, strain fet3, active compounds read low 1.01 | locus YMR125W, strain sto1, active compounds read low 1 | locus YMR129W, active compounds read low 1 | locus YMR205C, strain PFK2, active compounds read low 0.981 | locus YMR231W, strain pep5, active compounds read low 1 | locus YNL071W, strain lat1, active compounds read low 1.01 | locus YNL183C, strain NPR1, active compounds read low 0.902 | locus YNL209W, strain ssb2, active compounds read low 1.01 | locus YNL248C, strain rpa49, active compounds read low 1.03 | locus YNL322C, strain KRE1 (second series), active compounds read low 1.01 | locus YNR049C, strain mso1, active compounds read low 0.99 | locus YOR001W, strain rrp6, active compounds read low 0.965 | locus YOR070C, strain gyp1, active compounds read low 1.01 | locus YOR080W, strain dia2, active compounds read low 1.02 | locus YOR083W, strain WHI5, active compounds read low 0.996 | locus YOR106W, strain vam3, active compounds read low 1.04 | locus YOR231W, strain MKK1, active compounds read low 0.977 | locus YOR265W, strain rbl2, active compounds read low 1 | locus YOR270C, strain vph1, active compounds read low 1.06 | locus YOR290C, strain snf2, active compounds read low 1.06 | locus YPL051W, strain arl3, active compounds read low 1.07 | locus YPL078C, strain atp4, active compounds read low 1.04 | locus YPL106C, strain sse1, active compounds read low 1.07 | locus YPL240C, strain hsp82, active compounds read low 1.01 | locus YPL256C, strain CLN2, active compounds read low 0.95
